This is an account of results in PubChem BioAssay (Tox21).

Experiment [1] is described as follows: Nuclear factor erythroid 2-related factor 2/antioxidant responsive element (Nrf2/ARE) small molecule agonists: qHTS cell viability counter screen in human keratinocytes (AID 1919968; active = well fitted curve in the direction sought with a large enough effect in the repeat runs; an effect the other way counts as inactive or inconclusive; note: nearly all actives have a fitted effect of over 55% in size). The method in brief:
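Parallel cytotoxicity read: KeratinoSens HaCaT cells, compound treatment 23 h, viability by CellTiter-Fluor fluorescence 1 h post-reagent.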
Background: In qHTS, concentration-response curves come from the screen itself.

The target of experiment [2] is Gonadotropin-releasing hormone receptor (Homo sapiens) (UniProt P30968). The experiment is described as follows: Human gonadotropin-releasing hormone receptor (GnRHR) small molecule agonists, calcium flux assay in GnRHR-HEK293 cells (AID 1920063). Note: nearly all actives have a fitted effect of over 35% in size. Summed up: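 Calcium flux, agonist mode, human GnRHR stably integrated in HEK293; dye 1 h at 37 C before compound; Ex/Em=480/540 kinetic read, 3 min; 15 concentrations, triplicate.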
Sequence of Gonadotropin-releasing hormone receptor (Homo sapiens) (P30968 whole entry, looked up): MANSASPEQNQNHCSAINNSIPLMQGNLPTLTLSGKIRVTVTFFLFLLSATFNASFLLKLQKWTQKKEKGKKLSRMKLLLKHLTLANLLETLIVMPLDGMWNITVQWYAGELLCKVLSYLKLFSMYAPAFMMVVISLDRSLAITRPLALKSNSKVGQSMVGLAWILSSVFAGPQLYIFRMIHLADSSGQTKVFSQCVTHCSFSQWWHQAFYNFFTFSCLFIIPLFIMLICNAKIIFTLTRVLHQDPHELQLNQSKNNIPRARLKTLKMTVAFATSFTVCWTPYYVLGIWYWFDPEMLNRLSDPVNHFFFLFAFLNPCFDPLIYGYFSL
On the technique in general: Calcium flux is commonly read through the fluorescence of an indicator in the cells.

The nature of experiment [3]: p53 small molecule agonists, cell-based qHTS assay with human liver microsomes (AID 1963577). The method in brief:
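p53RE-bla reporter cells were pre-incubated 5 h at 37 C, then treated with compounds plus human liver microsomes (0.5 mg/mL final) and NADPH (0.5 mg/mL final) for 16 h at 37 C. Beta-lactamase activity was read by LiveBLAzer fluorescence after 2 h at room temperature.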

Experiment [4] can be described thus: p53 small molecule agonists, cell-based qHTS assay with human liver microsomes: qHTS cell viability counter screen (AID 1963579). Note: nearly all actives have a fitted effect of over 45% in size. Summed up:
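p53RE-bla cells (4,000/well) were pre-incubated 5 h at 37 C, then given compounds in DMSO plus human liver microsomes (0.5 mg/mL final) and NADPH (0.5 mg/mL final) for 16 h at 37 C. Viability was read by CellTiter-Glo luminescence.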

A short description of experiment [5]: p53 small molecule agonists, cell-based qHTS assay with rat liver microsomes: qHTS cell viability counter screen (AID 1963580). Note: nearly all actives have a fitted effect of over 45% in size. Summed up: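 After the beta-lactamase ratio was read, CellTiter-Glo was added to the same wells and luminescence measured at 30 min; cells had been treated 16 h at 37 C with compounds, rat liver microsomes and NADPH (0.5 mg/mL final each).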

The nature of experiment [6]: p53 small molecule agonists, cell-based qHTS assay: qHTS cell viability counter screen (AID 1963581). Note: nearly all actives have a fitted effect of over 45% in size. Note: potency is the fitted concentration of half-maximal effect. The method in brief: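 Multiplexed with the reporter read, a CellTiter-Glo step (30 min, room temperature) gauges ATP-based viability of HCT-116 p53RE-bla cells after 16 h compound incubation at 37 C.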
Experiment [7] in a line: p53 small molecule agonists, cell-based qHTS assay (AID 1963582; active = well fitted activation curve with a large enough effect in the signal ratio in the repeat runs, not every such curve was filed as active; the % refers to the signal ratio). The method in brief: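 Beta-lactamase reporter cells (p53RE-bla) treated with compounds for 16 h at 37 C; FRET substrate, 2 h, room temperature; fluorescence intensity.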
Experiment [8] has as its target 5-hydroxytryptamine receptor 2A (Homo sapiens) (UniProt P28223). Briefly: 5-hydroxytryptamine receptor 2A (HTR2A) small molecule antagonists, cell-based qHTS assay (AID 1963586). Note: nearly all actives have a fitted effect of over 45% in size. The method in brief:
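CHO cells stably expressing human HTR2A were plated for 18 h at 37 C, then loaded with calcium dye for 1 h. Compounds were preincubated 5 min at room temperature before DOI (4 nM solution) was added. Kinetic fluorescence was read for 3 min.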

The target is the same in experiment [9]. Briefly: 5-hydroxytryptamine receptor 2A (HTR2A) small molecule agonists, cell-based qHTS assay (AID 1963587). Note: nearly all actives have a fitted effect of over 30% in size. The method in brief: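 CHO cells stably expressing human HTR2A, plated 18 h, loaded with calcium dye 1 h at 37 C. Agonist mode: compounds added and intracellular calcium fluorescence recorded kinetically for 2 min at 1 sec intervals.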
Experiment [10] addresses Muscarinic acetylcholine receptor M1 (Homo sapiens) (UniProt P11229). The experiment is described as follows: Cholinergic receptor muscarinic 1 (CHRM1) small molecule antagonists, cell-based qHTS assay (AID 1963588). Note: nearly all actives have a fitted effect of over 40% in size. Summed up:
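Compounds were tested at 15 concentrations in three independent runs. Dye-loaded CHRM1-CHO cells were exposed 5 min at room temperature before stimulation by acetylcholine added at 50nM. Intracellular calcium was read kinetically on FDSS for 3 min.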

For experiment [11] the target is unchanged. The experiment is described as follows: Cholinergic receptor muscarinic 1 (CHRM1) small molecule agonists, cell-based qHTS assay (AID 1963589). Note: nearly all actives have a fitted effect of over 35% in size. The method in brief: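 qHTS, 15-point titration, 3 independent runs: compounds pin-transferred onto dye-loaded CHRM1-CHO cells (human M1), calcium fluorescence followed every second to detect agonism.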
A short description of experiment [12]: cAMP Responsive Elements (CRE) small molecule agonists, cell-based qHTS assay (AID 1963590). Summed up:
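Quantitative HTS for CRE agonists: HEK 293T CRE-bla cells, overnight plating, 3 h compound incubation at 37 C/5% CO2, then 2 h room-temperature LiveBLAzer B/G FRET substrate loading.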

A short description of experiment [13]: cAMP Responsive Elements (CRE) small molecule antagonists, cell-based qHTS assay (AID 1963591; active = well fitted inhibition curve with a large enough effect in the signal ratio in the repeat runs, not every such curve was filed as active; the % refers to the signal ratio). Summed up: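 Fluorescence intensity from cleaved LiveBLAzer B/G substrate (2 h, room temperature) quantified CRE-bla activity in HEK 293T cells exposed 3 h to compound with 0.25 uM final NKH477.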
The target in experiment [14] is Beta-2 adrenergic receptor (Homo sapiens) (UniProt P07550). The experiment is described as follows: Adrenergic beta2 receptor (ADRB2) small molecule antagonists, cell-based qHTS assay (AID 1963592). Note: series mostly up to about 92 µM; nearly all actives have a fitted effect of over 50% in size. The method in brief: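 Assay format: CHO-ADRB2 cells, 18-20hr seeding at 37C/5% CO2, then compound plus 1nM isoproterenol agonist mix for 0.5hr RT. Homogeneous time-resolved fluorescence cAMP detection after 1hr, expressed as 665/615 nm ratio.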
Sequence of Beta-2 adrenergic receptor (Homo sapiens) (P07550 whole entry, looked up): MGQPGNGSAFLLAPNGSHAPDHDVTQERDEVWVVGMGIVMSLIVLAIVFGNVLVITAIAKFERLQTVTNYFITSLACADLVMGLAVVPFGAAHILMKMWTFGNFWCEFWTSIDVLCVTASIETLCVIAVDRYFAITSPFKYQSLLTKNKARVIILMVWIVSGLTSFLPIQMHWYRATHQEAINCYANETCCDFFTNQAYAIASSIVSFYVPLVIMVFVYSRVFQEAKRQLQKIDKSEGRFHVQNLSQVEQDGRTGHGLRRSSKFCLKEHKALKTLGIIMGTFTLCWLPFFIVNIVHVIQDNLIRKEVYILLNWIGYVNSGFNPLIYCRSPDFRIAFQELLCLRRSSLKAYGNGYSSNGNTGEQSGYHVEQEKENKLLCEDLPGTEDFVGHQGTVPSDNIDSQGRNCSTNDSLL

The target of experiment [15] is D(2) dopamine receptor (Homo sapiens) (UniProt P14416). Briefly: Dopamine D2 receptor (DRD2) small molecule agonists, cell-based qHTS assay (AID 1963594). Note: nearly all actives have a fitted effect of over 35% in size. The method in brief: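 HEK293 cells stably expressing human DRD2, pre-treated with PDE inhibitor Ro20-1724 (0.1 mM final) and compound 10 min at room temperature, then stimulated with NKH477 (200nM […]) for 30 min. cAMP read by HTRF (665/620 nm).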
Sequence of D(2) dopamine receptor (Homo sapiens) (P14416 whole entry, looked up): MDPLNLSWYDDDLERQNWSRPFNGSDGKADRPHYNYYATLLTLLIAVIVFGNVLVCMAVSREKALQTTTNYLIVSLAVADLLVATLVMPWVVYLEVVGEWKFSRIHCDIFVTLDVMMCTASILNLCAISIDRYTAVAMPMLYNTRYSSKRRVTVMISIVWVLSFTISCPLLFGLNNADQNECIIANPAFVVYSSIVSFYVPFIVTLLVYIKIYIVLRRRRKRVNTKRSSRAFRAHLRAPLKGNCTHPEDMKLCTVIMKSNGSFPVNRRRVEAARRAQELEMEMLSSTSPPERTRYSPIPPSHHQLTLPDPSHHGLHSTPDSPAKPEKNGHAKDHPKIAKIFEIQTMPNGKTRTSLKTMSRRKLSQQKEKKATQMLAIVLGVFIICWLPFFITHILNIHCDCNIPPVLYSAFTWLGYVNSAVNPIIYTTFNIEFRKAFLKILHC

Experiment [16] has the same target. The experiment is described as follows: Dopamine D2 receptor (DRD2) small molecule antagonists, cell-based qHTS assay (AID 1963595; active = well fitted inhibition curve with a large enough effect in the signal ratio in the repeat runs, with a control signal flat; the % refers to the signal ratio). Summed up: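 HEK293 cells stably expressing DRD2, preincubated with 0.1 mM Ro20-1724 and compounds 10 min, were stimulated with 200 nM NKH477 plus 12 nM quinpirole for 30 min at room temperature; cAMP measured by HTRF (665/620 nm).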

The nature of experiment [17]: G protein-coupled receptor (GPCR) small molecule agonists, calcium flux assay: HEK293 wild type cell line counter screen (AID 1920065). Summed up:
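Non-specific calcium responders were flagged by adding DMSO-dissolved compounds to dye-loaded cells and reading 480/540 nm fluorescence each second for 3 min; ATP served as positive control.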

Experiment [18] is described as follows: p53 small molecule agonists, cell-based qHTS assay with rat liver microsomes (AID 1963578). Summed up: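 p53RE-bla cells were exposed to compounds together with rat liver microsomes (0.5 mg/mL final) and NADPH (0.5 mg/mL final) for 16 h at 37 C, then read by LiveBLAzer beta-lactamase fluorescence after 2 h at room temperature.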
Experiment [19] concerns the target Beta-2 adrenergic receptor (Homo sapiens) (UniProt P07550). Briefly: Adrenergic beta2 receptor (ADRB2) small molecule agonists, cell-based qHTS assay (AID 1963593).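 Note: CHO cells stably overexpressing human ADRB2.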 Summed up:
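CHO cells stably over-expressing ADRB2 were plated overnight at 37C, then dosed with compounds plus a stimulation mix containing 100uM IBMX and 25uM Ro-20-1724 for 0.5hr at room temperature. cAMP was measured by HTRF competition, 1hr.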

The target of experiment [20] is KiSS-1 receptor (Homo sapiens) (UniProt Q969F8). The experiment is described as follows: Human kisspeptin (KISS1R) small molecule agonists, calcium flux assay in KISS1R-HEK293 cells (AID 1920064; active = well fitted curve in the direction sought with a large enough effect in the repeat runs; an effect the other way counts as inactive or inconclusive). Summed up:
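Triplicate 15-concentration series were applied to dye-loaded human KISS1R HEK293 cells, and agonist-evoked calcium fluorescence was captured for 3 min.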

The structures appear in SMILES notation. Inconclusive results are not listed. More than one record can exist for a structure, and the calls need not agree. The source made the active and inactive calls. Unless noted, calls come from the whole dose curve.

Sequence of 5-hydroxytryptamine receptor 2A (Homo sapiens) (P28223 whole entry, looked up): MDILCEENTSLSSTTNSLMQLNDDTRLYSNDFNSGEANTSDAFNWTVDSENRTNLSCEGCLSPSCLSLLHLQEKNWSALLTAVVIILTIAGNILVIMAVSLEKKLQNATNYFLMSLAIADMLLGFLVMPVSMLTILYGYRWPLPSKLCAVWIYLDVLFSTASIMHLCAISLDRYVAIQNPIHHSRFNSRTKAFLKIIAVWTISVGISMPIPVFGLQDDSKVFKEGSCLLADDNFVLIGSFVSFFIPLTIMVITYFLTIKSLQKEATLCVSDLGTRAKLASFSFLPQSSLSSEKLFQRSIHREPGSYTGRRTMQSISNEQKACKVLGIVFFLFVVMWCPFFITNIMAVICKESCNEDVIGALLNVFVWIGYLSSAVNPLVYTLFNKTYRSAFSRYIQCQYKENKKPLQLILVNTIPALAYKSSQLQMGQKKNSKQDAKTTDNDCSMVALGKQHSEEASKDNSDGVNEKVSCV
Sequence of Muscarinic acetylcholine receptor M1 (Homo sapiens) (P11229 whole entry, looked up): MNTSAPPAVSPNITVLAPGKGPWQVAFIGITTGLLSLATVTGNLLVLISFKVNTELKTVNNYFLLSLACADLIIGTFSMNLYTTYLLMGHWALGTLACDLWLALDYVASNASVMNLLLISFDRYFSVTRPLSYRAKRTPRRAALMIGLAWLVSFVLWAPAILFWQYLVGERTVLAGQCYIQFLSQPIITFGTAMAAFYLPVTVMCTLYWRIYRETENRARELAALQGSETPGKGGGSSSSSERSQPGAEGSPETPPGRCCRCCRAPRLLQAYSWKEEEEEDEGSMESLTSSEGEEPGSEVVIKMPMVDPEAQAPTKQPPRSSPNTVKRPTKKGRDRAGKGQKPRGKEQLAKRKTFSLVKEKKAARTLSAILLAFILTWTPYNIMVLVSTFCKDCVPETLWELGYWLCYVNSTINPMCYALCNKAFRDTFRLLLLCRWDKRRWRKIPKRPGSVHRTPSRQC
Sequence of KiSS-1 receptor (Homo sapiens) (Q969F8 whole entry, looked up): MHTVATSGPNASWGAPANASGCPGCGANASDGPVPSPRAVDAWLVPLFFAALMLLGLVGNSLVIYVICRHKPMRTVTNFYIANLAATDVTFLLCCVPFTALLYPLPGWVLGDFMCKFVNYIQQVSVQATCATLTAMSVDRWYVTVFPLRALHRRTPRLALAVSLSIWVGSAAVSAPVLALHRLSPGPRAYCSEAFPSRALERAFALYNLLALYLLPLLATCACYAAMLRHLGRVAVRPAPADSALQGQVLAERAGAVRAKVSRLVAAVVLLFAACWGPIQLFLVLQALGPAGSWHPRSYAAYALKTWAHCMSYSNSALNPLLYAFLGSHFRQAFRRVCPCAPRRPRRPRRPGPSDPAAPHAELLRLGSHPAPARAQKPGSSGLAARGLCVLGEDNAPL

In the case of `Cc1ccc(Cl)cc1N`, the Potency entry in experiment [1], in experiment [2], in experiment [3], in [4], in [5] and in experiment [6] was “inactive” in each case. Further, the Potency entry in experiment [7], in experiment [8], in [9], in [10], in experiment [11] and in [12] was “inactive” in each case. The Potency result in experiment [13], in [14], in [15] and in experiment [16] was “inactive” each time.

On to `CC(=O)[C@H]1[C@H](C#N)C[C@H]2[C@@H]3CC=C4C[C@@H](O)CC[C@]4(C)[C@H]3CC[C@@]21C`, for which the Potency result in [1], in experiment [2], in [17], in experiment [3], in [18] and in experiment [4] was “inactive” in each case. Moreover, the Potency entry in [5], in experiment [6], in [7], in [12], in experiment [14] and in experiment [15] was “inactive” throughout. Moreover, in experiment [16], the Potency result was “inactive”.

Take `CC[C@H](C)COC(=O)/C=C/c1ccc(N=Cc2ccc(OC)cc2)cc1`: the Potency entry in experiment [1], in experiment [2], in experiment [17], in experiment [3], in experiment [18] and in experiment [6] was “inactive” each time. For the same compound, the Potency result in [8], in [10], in experiment [11], in [13] and in experiment [19] was “inactive” in each case.

Turning to `CCC(C)[O-].CCC(C)[O-].CCOC(=O)/C=C(/C)[O-].[Al+3]`, the Potency entry in [1], in [2], in experiment [17], in [4], in experiment [5] and in [6] was “inactive” each time. In addition, the Potency result in experiment [8], in [9], in experiment [10], in [11], in [12] and in [13] was “inactive” throughout. Besides, the Potency result in experiment [14], in experiment [15] and in experiment [16] was “inactive” throughout.

`CC(C)COC(=O)c1ccc(O)cc1`: the Potency result in experiment [1], in experiment [2], in experiment [17], in experiment [3], in experiment [18] and in [4] was “inactive” throughout. Also, the Potency result in experiment [5], in experiment [6], in [7], in experiment [9], in experiment [10] and in [11] was “inactive” throughout. Also, the Potency result in experiment [14] and in [16] was “inactive” throughout.

For the compound `CCCCOCCOCCOCc1cc2c(cc1CCC)OCO2`, the Potency result in experiment [1], in experiment [2], in experiment [17], in [4], in experiment [8] and in experiment [9] was “inactive” in each case. Besides, the Potency result in experiment [10], in experiment [11], in experiment [12], in experiment [14], in experiment [19] and in experiment [15] was “inactive” throughout. In experiment [16], the Potency entry was “inactive”. Also, the Potency in experiment [6] was 41.3 µM (active) and inactive.

Regarding `COc1cccc(N)c1`, the Potency entry in experiment [1], in [2], in experiment [17], in experiment [3], in [18] and in experiment [4] was “inactive” in each case. Besides, the Potency result in experiment [5], in experiment [6], in experiment [7], in [8], in [9] and in experiment [10] was “inactive” throughout. The Potency result in experiment [11], in [12], in experiment [13], in experiment [14], in experiment [15] and in experiment [16] was “inactive” in each case.

As to `c1ccc2sc(SN3CCOCC3)nc2c1`, the Potency entry in [1], in [20], in experiment [17], in experiment [3], in [18] and in experiment [4] was “inactive” throughout. The Potency entry in experiment [5], in experiment [6], in [7], in experiment [8], in experiment [9] and in [10] was “inactive” throughout. Besides, the Potency result in [11], in experiment [12], in [13], in experiment [14], in experiment [19] and in [15] was “inactive” throughout. Moreover, the Potency entry in experiment [16] is “inactive”.

Take `CCCC(=O)OCC`: the Potency result in experiment [1], in experiment [2], in experiment [17], in experiment [3], in [18] and in [4] was “inactive” each time. Moreover, the Potency entry in [5], in [6], in [7], in experiment [8], in experiment [9] and in experiment [10] was “inactive” throughout. For the same compound, the Potency entry in experiment [12], in experiment [13], in [14] and in experiment [16] was “inactive” in each case.
